Bioassay records as filed in PubChem BioAssay.
IP6K1 inhibitor: inhibitors of human IP6K1; activity change, % (series mostly up to about 58 µM); actives 0.81% (n = 140,000); IP6K1 kinase, ADP-Glo luminescence, 2 h; stronger effect = lower value; Q92551; in the data active means activity change below about -25%
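ADP-Glo luminescence measures ADP made by human IP6K1 during a 2 h RT reaction with ATP/IP6 (mix at 1.3 mM/130 uM); top library doses 57.5 and 19.1 uM final.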
SNCA expr inh: inhibitors of alpha-synuclein (SNCA) gene expression | actives 0.17% (n = 140,000) | Potency, µM (series often up to 57.2 µM), without a hit: at the highest dose activity change, negative = inhibition, actives largely listed as inhibitors | HEK-293 SNCA-luciferase knock-in, luminescence, 24 h;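 further: potency means the concentration at half of the fitted maximal effect; plate controls were DMSO cells for no effect and cell-free wells for full effect; nearly all actives have a fitted effect of over 45% in size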
3T3 cytotox: NIH 3T3 cell cytotoxicity | NIH 3T3 viability, CellTiter-Glo ATP luminescence, 48-72 h | Potency, µM (titrated, usually from 96.7 µM), inactives show at the top dose activity change, negative = cytotoxicity, hits mostly inhibitors | actives 4.3% (n = 94,000) | AID 1345082; further: potency means the concentration at half of the fitted maximal effect; nearly all actives have a fitted effect of over 55% in size
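Luminescent ATP readout (CellTiter-Glo, 10 min RT) after 48 or 72 hr compound exposure of NIH 3T3 cells seeded at 400 cells/well in 1536-well format; quantitative HTS.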
HEK cytotox: cytotoxic compounds in HEK 293 cells; HEK 293 viability, ATP luminescence (CellTiter-Glo), 48-72 h; AID 1345083; Potency, µM (doses to about 115 µM), inactives show at the highest dose activity change, negative = cytotoxicity, hits mostly inhibitors; actives 6.6% (n = 94,000); further: potency means the concentration at half of the fitted maximal effect; nearly all actives have a fitted effect of over 60% in size
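Luminescence from cellular ATP, measured with CellTiter-Glo, indicates HEK 293 viability. Cells plated at 250 cells/well are treated with compound for 48 or 72 hr at 37 degree Celsius before reagent addition.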
Luciferase inh: Photinus pyralis luciferase inhibition; P08659; purified P. pyralis luciferase, luminescence, biochemical; Potency, µM (doses to about 115 µM), hits mostly inhibitors; actives 2.5% (n = 76,000); AID 1347043; further: potency means the concentration at half of the fitted maximal effect; nearly all actives have a fitted effect of over 65% in size
Target sequence (P08659 whole entry, looked up): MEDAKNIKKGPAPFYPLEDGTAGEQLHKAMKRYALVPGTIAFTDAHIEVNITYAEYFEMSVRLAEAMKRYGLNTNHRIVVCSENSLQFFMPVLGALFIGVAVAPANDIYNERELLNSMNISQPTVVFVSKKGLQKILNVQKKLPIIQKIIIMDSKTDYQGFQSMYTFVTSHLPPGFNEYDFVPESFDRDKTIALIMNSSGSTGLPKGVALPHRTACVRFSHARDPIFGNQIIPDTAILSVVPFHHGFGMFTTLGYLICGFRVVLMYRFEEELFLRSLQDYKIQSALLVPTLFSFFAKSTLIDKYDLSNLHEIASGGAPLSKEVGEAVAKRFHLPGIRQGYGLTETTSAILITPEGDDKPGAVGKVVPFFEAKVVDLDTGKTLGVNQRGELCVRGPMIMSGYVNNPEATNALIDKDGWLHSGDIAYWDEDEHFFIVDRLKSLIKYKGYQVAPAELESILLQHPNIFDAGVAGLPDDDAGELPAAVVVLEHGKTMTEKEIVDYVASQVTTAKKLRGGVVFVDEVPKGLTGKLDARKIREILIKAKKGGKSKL
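Luminescence read by CCD imaging after purified firefly luciferase (10nM final) was added to substrate buffer holding 10uM D-luciferin and 10uM ATP, pH 7.5, pre-dosed with compound.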
SNCA viab count: cell viability loss counter-screen; Potency, µM (doses to about 57.1 µM), inactives show at the highest dose activity change, negative = cytotoxicity, actives largely listed as cytotoxic; actives 0.12% (n = 150,000); HEK-293-SNCA-luc viability, GF-AFC fluorescence, 24 h;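 further: potency means the concentration at half of the fitted maximal effect; 0% = DMSO-treated cells and -100% = medium-only wells without cells; nearly all actives have a fitted effect of over 30% in size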
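Cytotoxicity counterscreen: after 24 h compound treatment of genome-edited SNCA-luciferase HEK-293 cells, live-cell protease substrate GF-AFC read by fluorescence after 30 min; activity scaled between DMSO (0%) and medium-only (-100%), curves Hill-fitted.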
* hit, by the source's call; i = inactive; u = inconclusive; x = no result shown; [ ] = remark or other dose. Sampled rows, rich in hits. Any-hit rate of the full collection: about 7.3%. Unless noted, the call rests on the fitted dose curve; in most records, active means well fitted curve in the direction sought with a large enough effect; inconclusive means small, poorly fitted or top-dose-only effect, or another doubt; inactive means no such curve, though single readings can be large; an effect the other way counts as inactive or inconclusive. Unless noted, on the % scale 0 is the no-effect control and ±100 the full control effect.

SMILES	IP6K1 inhibitor	SNCA expr inh	3T3 cytotox	HEK cytotox	Luciferase inh	SNCA viab count
COc1cccc(NC(=O)c2ccnc(-c3nnc4ccc(N(C)C)nn34)c2)c1	-3.8	14.1%[87.6 µM]	31.6µM*	u	i	-13.2%[87.6 µM]
Cc1nc(CN2C[C@H](C(=O)N3CCN(c4ccccn4)CC3)C[C@@H]2c2ccc(F)cc2)cs1	-2.9	-29.0%	u	u	i	-7.0%
CC1=C[C@@H](CNC(=O)CC(C)(C)CC(=O)O)[C@H](C(C)C)C[C@H]1Cc1nc2ccccc2n1C	8.9	4.1%	u	-18.2%	i	-17.4%
O=C(NC1CCCCC1)c1ccc2nnc(C3CC3)n2c1	-12.8	-7.1%[87.6 µM]	-10.1%[138 µM]	-5.2%[172 µM]	x	5.0%[87.6 µM]
O=C(C1CCN(Cc2ccccc2-c2cccnc2)CC1)N1CCCCC1	-1.4	0.8%	u	u	x	1.6%
Cc1nn(-c2ccc(F)cc2)c(Oc2ccccc2)c1CCC(=O)N1CCOCC1	29.0	u	u	u	i	6.4%
Cc1cccc(N2CCN(C(=O)c3noc(-c4ccc5c(c4)OCO5)n3)CC2)c1	3.3	46.2%	u	u	22.4µM*	11.2%
CC1=NS(=O)(=O)N(Cc2ccccc2)C=C1C(=O)OCc1nc(-c2ccccc2C)no1	0.0	2.9%	u	u	i	13.5%
COc1ccc(-c2nnc(C[C@@H]3C[C@@H](C(C)C)[C@H](CN4CCN(CCO)CC4)C=C3C)o2)cc1	16.3	42.9%	u	44.7µM*	i	u
CCOc1ccccc1NC(=O)N1CCCC(Cn2cnc3cccnc32)C1 (centres undefined)	-4.9	-12.2%	-19.8%	-3.7%	i	-1.7%
COc1ccc(F)cc1-c1cccc(C(=O)NCC(=O)NCc2ccc(C(F)(F)F)cc2)c1	-3.6	x	39.8µM*	39.8µM*	x	x
COc1ccc(-c2ccc3ncc(Nc4ccc(OC)c(OC)c4)n3n2)cn1	-3.6	-22.0%[87.6 µM]	u	u	u	u
Cn1cc(CN2CCOc3cc([S+](=O)([O-])Nc4ccccc4)ccc3C2)cn1	-7.0	-15.3%[87.6 µM]	-20.6%[138 µM]	u	i	-9.7%[87.6 µM]
C=CCCOC(=O)N1CC(=O)N(Cc2cccc(F)c2)CC(O)C1 (centres undefined)	10.5	x	u	i	x	x
COc1cccc(CNC(=O)[C@@H]2C[C@@H](O)CN2C2CCN(C(=O)c3cccc(C)c3)CC2)c1	-5.5	u	-11.8%	-27.2%	i	-1.9%
Cc1ccc(-n2c(C3CCN(C(=O)CCc4ccccc4)CC3)n[nH]c2=O)cc1	-12.6	23.2%	u	-3.0%	i	2.2%
O=C(NCc1ccc(F)cc1)c1cn2cc(-c3ccc(F)cc3)sc2n1	3.0	-2.2%	u	u	x	-19.5%
O=C(NCc1ccccc1F)C1CCN(c2ccnc3ccnn23)CC1	1.3	-14.4%	u	15.8µM*	x	6.1%
O=C(c1ccc(F)cc1)N1CCCN(c2ccc3nnc(C4CC4)n3n2)CC1	4.4	x	-0.7%	i	x	x
COc1cc2nc(N3CCN(C)CC3)nc(NC3CCN(Cc4ccccc4)CC3)c2cc1OC	-10.9	x	x	x	x	u
O=[S+]1([O-])NCC2(CCN(Cc3ccccn3)CC2)Oc2ncccc21	10.1	-4.6%	4.3%	i	x	-10.6%
O=C(C1CC1)N1CCCN(CCc2ccccc2)c2ccccc21	-3.0	-25.8%	31.6µM*	u	i	1.6%
COc1ccccc1OCc1nc2c(n1Cc1ccccc1)C(=O)N(Cc1cccc(Cl)c1)CCN2	-16.5	-16.2%	31.6µM*	u	i	-21.4%
Cn1ncc2c(C(=O)N3CCC(C#N)CC3)cc(-c3ccccc3F)nc21	-5.4	x	u	u	x	x
CC1(c2noc(-c3ccccn3)n2)CCN(C(=O)CCc2nc3ccc(Cl)cc3[nH]2)CC1	15.7	-10.8%	u	50.1µM*	i	-6.5%
SMILES	IP6K1 inhibitor	SNCA expr inh	3T3 cytotox	HEK cytotox	Luciferase inh	SNCA viab count
O=C([C@@H]1C[C@H](c2ccc(F)cc2)N(Cc2ccccc2Cl)C1)N1CC(O)C1	8.7	u	89.1µM*	70.8µM*	i	-28.2%[87.6 µM]
Cc1cccc(CN2CCC3(CC2)COCCN3C(=O)OCc2ccccc2)c1	-13.7	u	39.8µM*	39.8µM*	i	-28.3%[87.6 µM]
O=C(c1ccccc1F)N1CCC2(CC1)CC(=O)N(c1ccccc1)c1ccccc1O2	0.4	-13.4%	u	79.4µM*	i	3.1%
CN(C)c1ncc2c(n1)C(C)(C(=O)Nc1ccccc1F)CCC2 (centres undefined)	0.8	u	u	100µM*	i	3.3%[87.6 µM]
COc1ccc(Cn2c3c(c(=O)n2Cc2ccccc2)CCN(C(C)=O)C3)cc1	30.3	29.0%[87.6 µM]	u	i	i	-11.2%[87.6 µM]
CNCc1ccc(C(F)(F)F)cc1	5.0	-16.6%[87.6 µM]	4.8%[174 µM]	i	x	0.3%[87.6 µM]
C=Cc1ccc(Cn2c(C(=O)O)c(CNCCc3ccccc3)c3ccc(C)cc32)cc1	-4.2	u	x	x	x	28.2µM*
O=C(NCc1cccc(Cl)c1)c1cc2c(s1)CCN(C(=O)c1ccccc1)C2	-13.5	u	u	u	i	-24.4%
CCCCOC(=O)CSc1nnc(-c2ccc(C)cc2)o1	-11.9	u	x	x	x	10.5%
O=C(C1CC1)N1CCC2(CC1)CC(c1cccc(C(F)(F)F)c1)=NO2	11.7	x	u	56.2µM*	x	x
CCOc1cc(-c2noc(-c3ncn4c3COC(c3ccc(F)cc3)C4)n2)ccc1OC (centres undefined)	-4.0	-11.5%	25.1µM*	22.4µM*	i	-10.8%
CCCc1nc(NCc2nc(Cc3cccs3)no2)c2cnn(C)c2n1	5.5	u	u	44.7µM*	i	u
O=C(CCc1ccccc1)N1CCOCC12CCN(Cc1ccccc1)CC2	4.5	u	35.5µM*	u	i	-18.2%[87.6 µM]
COc1ccc(-c2nn(-c3ccccc3C)cc2CN2CCCN(C)CC2)cc1F	34.5	-2.5%	u	u	i	u
Cc1ccc(-c2cn3cc(C(=O)NCc4cccc(Cl)c4)nc3s2)cc1	12.9	33.2%	u	u	x	-8.8%
Clc1ccc(-c2ccc(CN3CC[C@H]4CC[C@@H](C3)N4)o2)cc1	4.9	2.2%	28.2µM*	28.2µM*	u	-14.0%
